Results from PubChem BioAssay AID1159580 (chemical genetic matrix, 2015).
Values joined by “and” are separate entries in the source; they are usually repeats but may differ in a detail not shown here. Equal values may be shown once. Among all 5,500 compounds or so, about 2,000 (36%) were called active. Another 18% or so got no clear call; they are omitted. No stated cut-off is given here; in the data, active means normalized growth mostly below about 0.91 (no sharp cut-off); inconclusive means no clear call, values can overlap the other calls; inactive means mostly above about 0.92. The list shows a part of the results.

Experiment: chemical genetic growth profiling, strain panel (AID 1159580);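 further: tested at 20 µM; growth read once vehicle control cultures reached saturation at 30 °C; 1 = growth at the plate median or of vehicle wells; lower values mean less growth of the strain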
Conditions: S. cerevisiae deletion strains, growth OD

Measured: normalized growth

Cc1[nH]c2ccccc2c1CN(C)C
inactive: locus YAL021C, strain ccr4, active compounds read low 1.01 | locus YAL026C, strain drs2, active compounds read low 1.03 | locus YAL030W, strain snc1, active compounds read low 1.02 | locus YBL061C, strain skt5, active compounds read low 1.02 | locus YBR009C, strain hhf1, active compounds read low 1.02 | locus YBR021W, strain FUR4, active compounds read low 0.951 | locus YBR023C, strain chs3, active compounds read low 1.02 | locus YBR171W, strain sec66, active compounds read low 1.02 | locus YBR229C, strain ROT2, active compounds read low 0.998 | locus YBR231C, strain swc5, active compounds read low 1.02 | locus YBR279W, strain paf1, active compounds read low 1.01 | locus YCL011C, strain gbp2, active compounds read low 1.02 | locus YCL016C, strain dcc1, active compounds read low 1.01 | locus YCL029C, strain bik1, active compounds read low 0.986 | locus YCL069W, strain vba3, active compounds read low 1.01 | locus YCR088W, strain abp1, active compounds read low 1.02 | locus YDL005C, strain med2, active compounds read low 1.03 | locus YDL035C, strain GPR1, active compounds read low 1.01 | locus YDL040C, strain nat1, active compounds read low 1.02 | locus YDL074C, strain BRE1, active compounds read low 1 | locus YDL101C, strain DUN1, active compounds read low 1.01 | locus YDL134C, strain PPH21, active compounds read low 1.02 | locus YDL185W, strain tfp1, active compounds read low 1.01 | locus YDL192W, strain arf1, active compounds read low 0.983 | locus YDR001C, strain nth1, active compounds read low 1.01 | locus YDR069C, strain doa4, active compounds read low 1.02 | locus YDR101C, strain arx1, active compounds read low 0.968 | locus YDR137W, strain rgp1, active compounds read low 1.03 | locus YDR150W, strain NUM1, active compounds read low 1.01 | locus YDR159W, strain sac3, active compounds read low 1.05 | locus YDR162C, strain NBP2, active compounds read low 1.07 | locus YDR195W, strain ref2 1.03 | locus YDR297W, strain sur2, active compounds read low 1.02 | locus YDR318W, strain mcm21, active compounds read low 0.995 | locus YDR334W, strain swr1, active compounds read low 1.01 | locus YDR335W, strain msn5, active compounds read low 1.01 | locus YDR388W, active compounds read low 0.993 | locus YDR392W, strain spt3, active compounds read low 1.03 | locus YDR502C, strain sam2, active compounds read low 0.987 | locus YEL003W, strain gim4, active compounds read low 1.01 | locus YEL037C, strain rad23, active compounds read low 1.01 | locus YEL061C, strain CIN8 (second series), active compounds read low 1.03 | locus YEL061C, strain CIN8, active compounds read low 1.02 | locus YER015W, strain faa2, active compounds read low 1.01 | locus YER016W, strain bim1, active compounds read low 1.01 | locus YER110C, active compounds read low 0.984 | locus YER111C, strain swi4, active compounds read low 1.03 | locus YER155C, strain BEM2, active compounds read low 0.983 | locus YER167W, strain BCK2, active compounds read low 1 | locus YFR010W, strain ubp6, active compounds read low 1.01 | locus YGL078C, strain dbp3, active compounds read low 1.01 | locus YGL086W, strain mad1, active compounds read low 0.996 | locus YGL167C, strain pmr1, active compounds read low 1.04 | locus YGL173C, strain kem1, active compounds read low 1.03 | locus YGL227W, strain vid30, active compounds read low 1.01 | locus YGL240W, strain doc1, active compounds read low 1.01 | locus YGL248W, strain PDE1, active compounds read low 1.03 | locus YGL253W, strain hxk2, active compounds read low 1.02 | locus YGR135W, strain pre9, active compounds read low 0.995 | locus YGR229C, strain SMI1, active compounds read low 1.06 | locus YGR252W, strain gcn5, active compounds read low 0.908 | locus YHR013C, strain ard1, active compounds read low 1.03 | locus YHR027C, strain rpn1, active compounds read low 1.03 | locus YHR030C, strain SLT2, active compounds read low 1 and 0.988 | locus YHR079C, strain IRE1 (second series), active compounds read low 0.995 | locus YHR079C, strain IRE1, active compounds read low 0.982 | locus YHR094C, strain hxt1, active compounds read low 0.989 | locus YHR129C, strain ARP1, active compounds read low 1.01 | locus YHR142W, strain chs7, active compounds read low 1.03 | locus YHR200W, strain rpn10, active compounds read low 0.991 | locus YIL066C, strain RNR3, active compounds read low 1.02 | locus YIL073C, strain SPO22, active compounds read low 1.02 | locus YIL125W, strain kgd1, active compounds read low 1.01 | locus YIR030C, strain dcg1, active compounds read low 0.99 | locus YJL092W, strain hpr5, active compounds read low 1.01 | locus YJL095W, strain BCK1 (second series), active compounds read low 1.02 | locus YJL095W, strain BCK1, active compounds read low 1.06 and 0.973 | locus YJL115W, strain asf1, active compounds read low 1.02 | locus YJL129C, strain trk1, active compounds read low 1.03 | locus YJL134W, strain LCB3, active compounds read low 0.994 | locus YJL154C, strain vps35, active compounds read low 1.02 | locus YJL164C, strain tpk1, active compounds read low 1.01 | locus YJL166W, strain qcr8, active compounds read low 1.02 | locus YJL168C, strain set2, active compounds read low 0.993 | locus YJL187C, strain SWE1 (second series), active compounds read low 1.01 | locus YJL187C, strain SWE1, active compounds read low 1.02 | locus YJR043C, strain POL32, active compounds read low 0.995 | locus YJR066W, strain TOR1, active compounds read low 0.906
